# Experimental data: PubChem BioAssay AID1159580 (chemical genetic matrix, 2015)
# Out of some 5,500 compounds screened, about 2,000 (36%) were called active. Another 18% or so got no clear call; they are omitted. No stated cut-off is given here; in the data, active means normalized growth mostly below about 0.91 (no sharp cut-off); inconclusive means no clear call, values can overlap the other calls; inactive means mostly above about 0.92. Some of the results follow.
# Assay: chemical genetic growth profiling, strain panel (AID 1159580);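 further: tested at 20 µM; growth read once vehicle control cultures reached saturation at 30 °C; 1 = growth at the plate median or of vehicle wells; lower values mean less growth of the strain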
# Conditions: growth OD
smiles,measurement,setting,value
C#C[C@]1(O)CCC2C3CCC4=Cc5oncc5C[C@]4(C)C3CC[C@@]21C (some centres not stated),normalized growth,"S. cerevisiae deletion strains, locus YJR066W, strain TOR1, hits give low values",0.956 (inactive)
same,normalized growth,"S. cerevisiae deletion strains, locus YKL009W, strain mrt4, hits give low values",0.954 (inactive)
same,normalized growth,"S. cerevisiae deletion strains, locus YKL068W, hits give low values",0.922 (active)
same,normalized growth,"S. cerevisiae deletion strains, locus YKL085W, strain MDH1 (second series), hits give low values",0.889 (active)
same,normalized growth,"S. cerevisiae deletion strains, locus YKL085W, strain MDH1, hits give low values",0.889 (active)
same,normalized growth,"S. cerevisiae deletion strains, locus YKL160W, strain elf1, hits give low values",0.925 (inactive)
same,normalized growth,"S. cerevisiae deletion strains, locus YKR001C, strain vps1, hits give low values",0.831 (active)
same,normalized growth,"S. cerevisiae deletion strains, locus YKR026C, strain gcn3, hits give low values",0.948 (inactive)
same,normalized growth,"S. cerevisiae deletion strains, locus YKR091W, strain srl3, hits give low values",0.964 (inactive)
same,normalized growth,"S. cerevisiae deletion strains, locus YLL001W, strain dnm1, hits give low values",0.921 (inactive)
same,normalized growth,"S. cerevisiae deletion strains, locus YLL026W, hits give low values",0.94 (inactive)
same,normalized growth,"S. cerevisiae deletion strains, locus YLL041C, strain sdh2, hits give low values",0.961 (inactive)
same,normalized growth,"S. cerevisiae deletion strains, locus YLR027C, strain aat2, hits give low values",0.911 (active)
same,normalized growth,"S. cerevisiae deletion strains, locus YLR039C, strain RIC1, hits give low values",0.574 (active)
same,normalized growth,"S. cerevisiae deletion strains, locus YLR058C, strain SHM2, hits give low values",0.898 (inactive)
same,normalized growth,"S. cerevisiae deletion strains, locus YLR102C, strain apc9, hits give low values",0.949 (inactive)
same,normalized growth,"S. cerevisiae deletion strains, locus YLR113W, strain HOG1, hits give low values",0.95 (inactive)
same,normalized growth,"S. cerevisiae deletion strains, locus YLR221C, strain rsa3, hits give low values",0.957 (inactive)
same,normalized growth,"S. cerevisiae deletion strains, locus YLR258W, strain gsy2, hits give low values",0.955 (inactive)
same,normalized growth,"S. cerevisiae deletion strains, locus YLR262C, strain YPT6 (second series), hits give low values",0.792 (active)
same,normalized growth,"S. cerevisiae deletion strains, locus YLR262C, strain YPT6, hits give low values",0.565 (active)
same,normalized growth,"S. cerevisiae deletion strains, locus YLR268W, strain sec22, hits give low values",0.838 (active)
same,normalized growth,"S. cerevisiae deletion strains, locus YLR320W, strain mms22, hits give low values",0.914 (inactive)
same,normalized growth,"S. cerevisiae deletion strains, locus YLR330W, strain CHS5, hits give low values",0.902 (active)
same,normalized growth,"S. cerevisiae deletion strains, locus YLR342W, strain FKS1 (second series), hits give low values",0.926 (inactive)
same,normalized growth,"S. cerevisiae deletion strains, locus YLR342W, strain FKS1, hits give low values",0.875 (active)
same,normalized growth,"S. cerevisiae deletion strains, locus YLR357W, strain rsc2, hits give low values",0.944 (inactive)
same,normalized growth,"S. cerevisiae deletion strains, locus YLR370C, strain arc18, hits give low values",0.975 (inactive)
same,normalized growth,"S. cerevisiae deletion strains, locus YLR371W, strain rom2, hits give low values",0.852 (active)
same,normalized growth,"S. cerevisiae deletion strains, locus YLR384C, strain iki3, hits give low values",0.958 (inactive)
same,normalized growth,"S. cerevisiae deletion strains, locus YLR418C, strain cdc73, hits give low values",0.645 (active)
same,normalized growth,"S. cerevisiae deletion strains, locus YML016C, strain PPZ1, hits give low values",0.935 (inactive)
same,normalized growth,"S. cerevisiae deletion strains, locus YML032C, strain rad52, hits give low values",0.928 (inactive)
same,normalized growth,"S. cerevisiae deletion strains, locus YML120C, strain ndi1, hits give low values",0.924 (inactive)
same,normalized growth,"S. cerevisiae deletion strains, locus YML124C, strain tub3, hits give low values",0.92 (active)
same,normalized growth,"S. cerevisiae deletion strains, locus YMR058W, strain fet3, hits give low values",0.938 (inactive)
same,normalized growth,"S. cerevisiae deletion strains, locus YMR078C, strain ctf18, hits give low values",0.923 (inactive)
same,normalized growth,"S. cerevisiae deletion strains, locus YMR125W, strain sto1, hits give low values",0.94 (inactive)
same,normalized growth,"S. cerevisiae deletion strains, locus YMR129W, hits give low values",0.959 (inactive)
same,normalized growth,"S. cerevisiae deletion strains, locus YMR205C, strain PFK2, hits give low values",0.92 (inactive)
same,normalized growth,"S. cerevisiae deletion strains, locus YMR223W, strain ubp8, hits give low values",0.953 (inactive)
same,normalized growth,"S. cerevisiae deletion strains, locus YMR231W, strain pep5, hits give low values",0.965 (inactive)
same,normalized growth,"S. cerevisiae deletion strains, locus YMR263W, strain SAP30, hits give low values",0.926 (inactive)
same,normalized growth,"S. cerevisiae deletion strains, locus YMR307W, strain GAS1, hits give low values",0.73 (inactive)
same,normalized growth,"S. cerevisiae deletion strains, locus YNL067W, strain RPL9B, hits give low values",0.927 (inactive)
same,normalized growth,"S. cerevisiae deletion strains, locus YNL071W, strain lat1, hits give low values",0.841 (active)
same,normalized growth,"S. cerevisiae deletion strains, locus YNL183C, strain NPR1, hits give low values",0.95 (inactive)
same,normalized growth,"S. cerevisiae deletion strains, locus YNL209W, strain ssb2, hits give low values",0.991 (inactive)
same,normalized growth,"S. cerevisiae deletion strains, locus YNL233W, strain BNI4, hits give low values",0.843 (active)
same,normalized growth,"S. cerevisiae deletion strains, locus YNL248C, strain rpa49, hits give low values",0.982 (inactive)
same,normalized growth,"S. cerevisiae deletion strains, locus YNL250W, strain rad50, hits give low values",0.928 (inactive)
same,normalized growth,"S. cerevisiae deletion strains, locus YNL271C, strain bni1, hits give low values",0.908 (active)
same,normalized growth,"S. cerevisiae deletion strains, locus YNL298W, strain CLA4, hits give low values",0.953 (inactive)
same,normalized growth,"S. cerevisiae deletion strains, locus YNL307C, strain MCK1, hits give low values",0.759 (active)
same,normalized growth,"S. cerevisiae deletion strains, locus YNL322C, strain KRE1 (second series), hits give low values",0.945 (inactive)
same,normalized growth,"S. cerevisiae deletion strains, locus YNR049C, strain mso1, hits give low values",0.961 (inactive)
same,normalized growth,"S. cerevisiae deletion strains, locus YNR052C, strain pop2, hits give low values",0.956 (inactive)
same,normalized growth,"S. cerevisiae deletion strains, locus YOL012C, strain htz1",0.535 (inactive)
same,normalized growth,"S. cerevisiae deletion strains, locus YOL147C, strain pex11, hits give low values",0.899 (active)
same,normalized growth,"S. cerevisiae deletion strains, locus YOR001W, strain rrp6, hits give low values",0.972 (inactive)
same,normalized growth,"S. cerevisiae deletion strains, locus YOR061W, strain CKA2, hits give low values",0.904 (inactive)
same,normalized growth,"S. cerevisiae deletion strains, locus YOR069W, strain VPS5, hits give low values",0.955 (inactive)
same,normalized growth,"S. cerevisiae deletion strains, locus YOR070C, strain gyp1, hits give low values",0.975 (inactive)
same,normalized growth,"S. cerevisiae deletion strains, locus YOR080W, strain dia2, hits give low values",0.957 (inactive)
same,normalized growth,"S. cerevisiae deletion strains, locus YOR083W, strain WHI5, hits give low values",0.941 (inactive)
same,normalized growth,"S. cerevisiae deletion strains, locus YOR106W, strain vam3, hits give low values",0.963 (inactive)
same,normalized growth,"S. cerevisiae deletion strains, locus YOR136W, strain idh2, hits give low values",0.922 (inactive)
same,normalized growth,"S. cerevisiae deletion strains, locus YOR144C, strain elg1, hits give low values",0.914 (active)
same,normalized growth,"S. cerevisiae deletion strains, locus YOR184W, strain ser1, hits give low values",0.59 (active)
same,normalized growth,"S. cerevisiae deletion strains, locus YOR231W, strain MKK1, hits give low values",0.988 (inactive)
same,normalized growth,"S. cerevisiae deletion strains, locus YOR265W, strain rbl2, hits give low values",0.966 (inactive)
same,normalized growth,"S. cerevisiae deletion strains, locus YOR270C, strain vph1, hits give low values",0.824 (inactive)
same,normalized growth,"S. cerevisiae deletion strains, locus YOR290C, strain snf2, hits give low values",1 (inactive)
same,normalized growth,"S. cerevisiae deletion strains, locus YOR316C, strain cot1, hits give low values",0.925 (inactive)
same,normalized growth,"S. cerevisiae deletion strains, locus YPL051W, strain arl3, hits give low values",0.945 (inactive)
same,normalized growth,"S. cerevisiae deletion strains, locus YPL055C, strain LGE1, hits give low values",0.75 (active)
same,normalized growth,"S. cerevisiae deletion strains, locus YPL078C, strain atp4, hits give low values",0.902 (inactive)
same,normalized growth,"S. cerevisiae deletion strains, locus YPL106C, strain sse1, hits give low values",0.984 (inactive)
same,normalized growth,"S. cerevisiae deletion strains, locus YPL240C, strain hsp82, hits give low values",0.967 (inactive)
same,normalized growth,"S. cerevisiae deletion strains, locus YPL241C, strain CIN2, hits give low values",0.931 (inactive)
same,normalized growth,"S. cerevisiae deletion strains, locus YPL256C, strain CLN2, hits give low values",0.975 (inactive)
same,normalized growth,"S. cerevisiae deletion strains, locus YPR119W, strain clb2, hits give low values",0.915 (active)
same,normalized growth,"S. cerevisiae deletion strains, locus YPR141C, strain kar3, hits give low values",0.895 (active)
same,normalized growth,"S. cerevisiae deletion strains, locus YPR163C, strain tif3, hits give low values",0.877 (active)
same,normalized growth,"S. cerevisiae deletion strains, locus YPR167C, strain met16, hits give low values",0.926 (inactive)
same,normalized growth,"S. cerevisiae deletion strains, strain wtn01, hits give low values",0.887 (active)
same,normalized growth,"S. cerevisiae strains, strain wild type, hits give low values",0.911 (inactive)
